Holding throughout (experiment): PBM binding z-score (relative to random genomic background probes); higher = stronger binding; sequences stand for … in GC…GCGATTGACAGCGTAGAATGAAGG
For test [1], the system named is FXR:RXRa (NR concentration 270 nM, RXRa partner concentration 90 nM). The procedure, abridged: (§1)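 The probes on custom Agilent 4×180K protein-binding microarrays were double-stranded, with 34-nt variable regions bearing direct-repeat seeds, single-nucleotide variants, half-site ablations and random human genomic background sequences. Incubation lasted 1 h with ligand-free nuclear receptor dimers in PBS pH 7.4, 2% milk, 0.02% Triton X-100, 1 mM DTT, 0.2 mg/mL BSA and 0.4 mg/ml salmon testes DNA. Antibodies against each partner (one per run) detected bound dimers, and fluorescence scans were regression-normalized. Binding z-scores take the random background probes as reference.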

The subject of test [2] is LXRa:RXRa (NR concentration 270 nM, RXRa partner concentration 90 nM). The procedure, abridged:
as §1

Test [3] has as its system LXRa homodimer (NR concentration 270 nM). The procedure, abridged: as §1
Test [4] has as its system LXRb:RXRa (NR concentration 270 nM, RXRa partner concentration 90 nM). An outline of the steps: as §1
Test [5] deals with LXRb homodimer (NR concentration 270 nM). An outline of the steps: as §1
Test [6] has as its system PPARa:RXRa (NR concentration 270 nM, RXRa partner concentration 90 nM). The procedure, abridged: as §1
Test [7] relates to PPARg:RXRa (NR concentration 180 nM, RXRa partner concentration 90 nM). An outline of the steps: as §1
For test [8], the system named is PPARg:RXRa 270nM:90nM, anti-RXR (NR concentration 270 nM, RXRa partner concentration 90 nM). The procedure, abridged: as §1
In test [9] the test system is PPARg:RXRa 30nM:10nM, anti-RXR (NR concentration 30 nM, RXRa partner concentration 10 nM). An outline of the steps:
as §1

In test [10] the test system is PPARg:RXRa 90nM:30nM, anti-RXR (NR concentration 90 nM, RXRa partner concentration 30 nM). An outline of the steps: as §1
For test [11], the system named is PPARg:RXRa DBDmut IVT, anti-RXR (DBD mutation: RXRa K156A/R161A, NR concentration 270 nM, RXRa partner concentration 90 nM). The procedure, abridged: as §1
Test [12] concerns PPARg:RXRa IVT, anti-PPARg (NR concentration 270 nM, RXRa partner concentration 90 nM). The procedure, abridged:
as §1

The subject of test [13] is PPARg DBDmut:RXRa IVT, anti-PPARg (DBD mutation: PPARg1 K132A/R137A, NR concentration 270 nM, RXRa partner concentration 90 nM). The procedure, abridged:
as §1

Test [14] relates to PPARg DBDmut IVT, anti-PPARg (DBD mutation: PPARg1 K132A/R137A, NR concentration 270 nM). An outline of the steps:
as §1

Test [15] concerns PPARg homodimer (NR concentration 180 nM). An outline of the steps: as §1
The test system of test [16] is PXR:RXRa (NR concentration 270 nM, RXRa partner concentration 90 nM). An outline of the steps:
as §1

For test [17], the system named is PXR homodimer (NR concentration 270 nM). An outline of the steps:
as §1

Test [18] relates to RARa:RXR (NR concentration 270 nM, RXRa partner concentration 90 nM). An outline of the steps:
as §1

Test [19] has as its system RARa homodimer (NR concentration 270 nM). An outline of the steps: as §1
Test [20] relates to RARb:RXRa (NR concentration 270 nM, RXRa partner concentration 90 nM). The procedure, abridged: as §1

With ATCTCTAGGTAACAAGTTTAGTGAAAGAGAGGAC, the PBM binding z-score in test [1] is 0.428; in test [2], 0.215; in test [3], 0.326; in test [4] it was 0.212; in test [5] it was 0.657; in [6], 0.577. Further, the PBM binding z-score in test [7] amounted to 0.844; in test [8], 1.35; in [9] it was 0.486; in test [10], 1.37; in [11] it was 3.18; in test [12], 2.92. Further, the PBM binding z-score in test [13] was determined as 1.24; in [14], 1.38; in test [15], 1.04; in test [16], 0.591; in [17] it was 0.703; in test [18], 0.429. Besides, the PBM binding z-score in test [19] is 0.873; in [20] it was 0.574.

With TCGAGTAGATTACCAATGGGGCATTCAGCTTTCT, the PBM binding z-score in test [1] is -0.309; in test [2], -0.307; in test [3], -0.306; in test [4], 0.0449; in test [5], -0.399; in test [6] it was -0.126. Moreover, the PBM binding z-score in test [7] is -0.221; in test [8], -0.0351; in test [9], 0.935; in test [10], 0.435; in [11], 0.795; in test [12] it was -0.396. Moreover, the PBM binding z-score in test [13] was -0.19; in test [14] it was -0.114; in test [15], -0.291; in [16], -0.345; in test [17] it was -0.382; in test [18], -0.208. The PBM binding z-score was -0.677 in [19] and -0.295 in test [20].

As for TAGCCTAGGTCATTGGGCAAGTATAGTACGCATC, the PBM binding z-score in [1] came to 4.44; in [2], 3.37; in test [3], 0.712; in test [4] it was 2.16; in test [5], 0.361; in [6] it was 3.46. For the same sequence, the PBM binding z-score in test [7] turned out to be 2.93; in test [8] it was 3.07; in test [9], 0.725; in test [10], 1.95; in test [11], 1.66; in test [12], 3.17. For the same sequence, the PBM binding z-score is 0.399 in test [13]; -0.561 in [14]; 1.19 in test [15]; 1.64 in test [16]; -0.337 in test [17]; 2.38 in test [18]. Moreover, the PBM binding z-score in test [19] was -0.275; in [20], 3.66.

Turning to CCTGACAGGTGAAAGGTAACTCAGTCTGGTACGC, the PBM binding z-score was 0.803 in test [1]; 0.991 in [2]; -0.258 in test [3]; 0.923 in test [4]; -0.669 in [5]; 3.38 in test [6]. For the same sequence, the PBM binding z-score in test [7] is 5.7; in test [8], 6.09; in test [9], 4; in test [10] it was 5.75; in [11] it was 2.33; in [12], 2.82. Further, the PBM binding z-score in [13] is -0.213; in test [14], -0.0292; in test [15], 0.546; in [16] it was 0.876; in test [17], -0.396; in [18] it was 1.84. Also, the PBM binding z-score in test [19] worked out at 0.115; in [20], 1.3.

Take GCTGCTAGGTCTGGTTGGTCAGCTAACGGGTACG: the PBM binding z-score was -0.623 in test [1]; -0.65 in test [2]; -0.365 in test [3]; -0.912 in test [4]; -0.475 in [5]; -0.774 in test [6]. Moreover, the PBM binding z-score in test [7] is -0.79; in test [8] it was -0.447; in test [9], -1.15; in test [10], -0.815; in [11], -0.0168; in test [12], -0.444. The PBM binding z-score in [13] was -1.29; in test [14] it was -0.941; in test [15], -0.461; in test [16] it was -0.762; in test [17] it was -0.661; in test [18], -0.909. In addition, the values for the PBM binding z-score in test [19] and in [20] were -0.893 and 0.00464, respectively.

For TCTTGAAGATCAATAGAGGTTAAGAAAGTGCGCT, the PBM binding z-score was 1.21 in test [1]; 3.88 in test [2]; 0.18 in test [3]; 1.99 in test [4]; -0.548 in [5]; 1.79 in test [6]. For the same sequence, the PBM binding z-score in test [7] is -0.0471; in [8], 1.56; in test [9], 2.76; in test [10] it was 2.46; in test [11] it was 1.44; in test [12], 0.203. Further, the PBM binding z-score in [13] is 0.527; in [14] it was 0.485; in test [15] it was -0.0803; in [16] it was 3.15; in test [17], 0.215; in test [18] it was 1.81. In addition, the PBM binding z-score was -0.211 in [19] and 0.913 in [20].

AGAATGAGGTAATACGTAGATCAGGGAAGAAAGT: the PBM binding z-score in test [1] was 0.302; in [2] it was 0.0343; in test [3], -0.0872; in [4], 0.215; in [5] it was -0.209; in test [6] it was 0.49. The PBM binding z-score came out at 1.04 in [7]; 0.841 in test [8]; 0.517 in [9]; 0.757 in test [10]; 3.49 in [11]; 0.83 in test [12]. Also, the PBM binding z-score in test [13] is 1.02; in [14], 0.684; in [15] it was -0.201; in test [16], 0.144; in test [17], 0.294; in test [18], 0.431. Moreover, the PBM binding z-score in [19] is 0.262; in test [20], 0.0493.
